# “And” between values parts separate entries of the source, which are not always exact repeats. Equal entries are not always repeated. The source holds several records for some structures; these can differ, active in one and inactive in another. The source made the active and inactive calls. Where a call stands in place of a potency, no number is given. Unless noted, calls come from the whole dose curve; as a rule, active = well fitted curve in the direction sought with a large enough effect in the repeat runs; inconclusive = weak or mixed curves; inactive = no such curve, though single readings can be large; an effect the other way counts as inactive or inconclusive.
# Experiments:
# [1] = qHTS assay for identifying genotoxic compounds that show differential cytotoxicity against isogenic chicken DT40 cell lines with known DNA damage response pathways - wild type cell line (AID 743012); note: nearly all actives have a fitted effect of over 60% in size; note: potency is the fitted concentration of half-maximal effect
# Outline: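 First, wild type DT40 cells were plated at 300 per well and equilibrated about 0.5 h at 37 C/5% CO2. Next, compounds in DMSO were added and exposure lasted 40 h. Finally, CellTiter-Glo was added for 30 min at room temperature and luminescence recorded.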
# [2] = qHTS assay for identifying genotoxic compounds that show differential cytotoxicity against isogenic chicken DT40 cell lines with known DNA damage response pathways - Rev3 mutant cell line (AID 743014); note: nearly all actives have a fitted effect of over 55% in size; note: potency is the fitted concentration of half-maximal effect
# [3] = qHTS assay for identifying genotoxic compounds that show differential cytotoxicity against isogenic chicken DT40 cell lines with known DNA damage response pathways - Rad54/Ku70 mutant cell line (AID 743015); note: nearly all actives have a fitted effect of over 60% in size; note: potency is the fitted concentration of half-maximal effect
# [4] = qHTS assay to identify small molecule antagonists of the androgen receptor (AR) signaling pathway - cell viability counter screen (AID 743033; note: nearly all actives have a fitted effect of over 45% in size; note: potency is the fitted concentration of half-maximal effect)
# [5] = qHTS assay to identify small molecule antagonists of the androgen receptor (AR) signaling pathway using the MDA cell line - cell viability counter screen (AID 743041; note: nearly all actives have a fitted effect of over 45% in size)
# Outline: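 MDA-kb2 AR-luc human breast carcinoma cells (MMTV-luciferase, AR/GR responsive) were treated with compounds plus R1881 agonist for 16 h at 37 °C. Viability was read as CellTiter-Fluor fluorescence in the same wells as the reporter assay.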
# [6] = qHTS assay to identify small molecule antagonists of the thyroid receptor (TR) signaling pathway - cell viability counter screen (AID 743064); note: nearly all actives have a fitted effect of over 50% in size; note: potency is the fitted concentration of half-maximal effect
# Outline: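 In-well cytotoxicity read by CellTiter-Fluor (30 min, 37 C) following 23.5 h exposure of GH3 cells bearing a TRE-luciferase sensor. Compounds were added alongside 1 nM (final) T3 to drive TR transactivation.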
# [7] = test system: thyroid hormone receptor (rat, GH3 cells); assay: qHTS assay to identify small molecule agonists of the thyroid receptor (TR) signaling pathway (AID 743066; calls by dose curve)
# [8] = qHTS assay to identify small molecule antagonists of the estrogen receptor alpha (ER-alpha) signaling pathway - cell viability counter screen (AID 743074; calls by dose curve; note: nearly all actives have a fitted effect of over 45% in size)
# [9] = target: Estrogen receptor (Homo sapiens) (UniProt P03372); assay: qHTS assay to identify small molecule agonists of the estrogen receptor alpha (ER-alpha) signaling pathway (AID 743075; calls by dose curve; note: potency is the fitted concentration of half-maximal effect)
# [10] = target: Estrogen receptor (Homo sapiens) (UniProt P03372); assay: qHTS assay to identify small molecule agonists of the estrogen receptor alpha (ER-alpha) signaling pathway using the BG1 cell line (AID 743079); note: nearly all actives have a fitted effect of over 20% in size; note: potency is the fitted concentration of half-maximal effect
# [11] = qHTS assay to identify small molecule antagonists of the estrogen receptor alpha (ER-alpha) signaling pathway using the BG1 cell line (AID 743080; calls by dose curve;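 note: BG1 cells stimulated with 17beta-estradiol alongside compound; series mostly up to about 70 µM; nearly all actives have a fitted effect of over 25% in size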)
# Outline: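 Quantitative HTS on the Tox21 10K library: BG1 cells with endogenous ER-alpha and ERE-luciferase reporter, 17beta-estradiol stimulation, 21.5 h compound exposure, luminescence endpoint with parallel fluorescence cytotoxicity counter-read.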
# [12] = qHTS assay to identify small molecule antagonists of the estrogen receptor alpha (ER-alpha) signaling pathway using the BG1 cell line - cell viability counter screen (AID 743081);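 note: compound given together with 17beta-estradiol as the ER stimulus; nearly all actives have a fitted effect of over 45% in size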; note: potency is the fitted concentration of half-maximal effect
# Aromatase (Homo sapiens) = Aromatase (Homo sapiens) (UniProt P11511); assay: qHTS assay to identify aromatase inhibitors (AID 743083); note: nearly all actives have a fitted effect of over 55% in size; note: potency is the fitted concentration of half-maximal effect
# [13] = target: Estrogen receptor (Homo sapiens) (UniProt P03372); assay: qHTS assay to identify small molecule antagonists of the estrogen receptor alpha (ER-alpha) signaling pathway (AID 743069; active = well fitted curve in the direction sought with a large enough effect in the signal ratio in the repeat runs, not every such curve was filed as active; inconclusive = weak or mixed curves, or effect the other way; inactive = no such curve, though single readings can be large or run the other way; the % refers to the signal ratio; note: potency is the fitted concentration of half-maximal effect)
# Outline: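 HEK293 cells stably carrying an ER-alpha-UAS-bla beta-lactamase reporter were pre-cultured overnight in 2% charcoal-stripped FBS medium. Test compounds in DMSO were added together with 17beta-estradiol for 18 hr at 37C. Read-out was fluorescence after 2 hr with LiveBLAzer B/G FRET substrate at room temperature.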
# [14] = qHTS assay to identify small molecule antagonists of the glucocorticoid receptor (GR) signaling pathway - cell viability counter screen (AID 720693); note: nearly all actives have a fitted effect of over 55% in size
# [15] = qHTS assay to identify small molecule antagonists of the thyroid receptor (TR) signaling pathway (AID 743065); note: nearly all actives have a fitted effect of over 55% in size; note: potency is the fitted concentration of half-maximal effect
# Outline: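 GH3.TRE-Luc rat pituitary cells carrying two TR response elements driving luciferase were plated for 4 h, given compound plus 1 nM T3 (final), and incubated 23.5 h at 37 C. ONE-Glo luminescence measured reporter inhibition; CellTiter-Fluor fluorescence tracked cytotoxicity.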
# Chain of Estrogen receptor (Homo sapiens) (P03372 whole entry, looked up): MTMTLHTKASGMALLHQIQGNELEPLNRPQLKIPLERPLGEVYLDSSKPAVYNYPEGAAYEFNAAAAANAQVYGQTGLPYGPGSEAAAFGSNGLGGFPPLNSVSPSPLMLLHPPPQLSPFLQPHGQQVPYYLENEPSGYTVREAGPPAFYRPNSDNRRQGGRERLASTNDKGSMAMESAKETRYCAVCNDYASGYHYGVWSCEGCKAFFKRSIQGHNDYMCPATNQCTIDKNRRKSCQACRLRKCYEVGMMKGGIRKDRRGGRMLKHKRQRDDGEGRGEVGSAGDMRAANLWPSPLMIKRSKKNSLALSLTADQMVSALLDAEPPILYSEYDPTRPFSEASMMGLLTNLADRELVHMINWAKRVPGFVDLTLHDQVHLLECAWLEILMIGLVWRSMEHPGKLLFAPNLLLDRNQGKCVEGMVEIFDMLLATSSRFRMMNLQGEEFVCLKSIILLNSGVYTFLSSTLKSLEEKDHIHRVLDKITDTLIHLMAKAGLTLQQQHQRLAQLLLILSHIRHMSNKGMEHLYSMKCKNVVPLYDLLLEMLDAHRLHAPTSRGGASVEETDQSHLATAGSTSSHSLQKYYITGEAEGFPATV
# Chain of Aromatase (Homo sapiens) (P11511 whole entry, looked up): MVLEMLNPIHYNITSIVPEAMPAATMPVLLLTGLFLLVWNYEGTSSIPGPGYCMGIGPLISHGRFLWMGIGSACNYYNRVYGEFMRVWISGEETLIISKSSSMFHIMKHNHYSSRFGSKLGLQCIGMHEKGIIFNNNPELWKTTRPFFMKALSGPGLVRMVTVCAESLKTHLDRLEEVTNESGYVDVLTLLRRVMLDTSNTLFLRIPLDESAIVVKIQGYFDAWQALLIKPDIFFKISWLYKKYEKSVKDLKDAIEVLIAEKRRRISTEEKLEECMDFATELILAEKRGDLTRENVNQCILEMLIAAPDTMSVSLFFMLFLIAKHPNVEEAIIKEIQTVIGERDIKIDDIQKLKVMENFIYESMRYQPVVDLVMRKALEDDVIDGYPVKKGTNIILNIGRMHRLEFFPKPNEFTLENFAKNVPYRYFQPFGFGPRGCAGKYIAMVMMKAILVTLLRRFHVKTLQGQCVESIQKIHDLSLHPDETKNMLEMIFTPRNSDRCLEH
SMILES,Potency [1],Potency [2],Potency [3],Potency [4],Potency [5],Potency [6],Potency [7],Potency [8],Potency [9],Potency [10],Potency [11],Potency [12],Potency (Aromatase (Homo sapiens)),Potency [13],Potency [14],Potency [15]
C[C@]12CC[C@H]3[C@@H](CCC4=CC(=O)CC[C@@]43C)[C@@H]1CC[C@@H]2C(=O)CO,6.86 µM (active),9.69 µM (active),8.63 µM (active),inactive,inactive,inactive,inactive,inactive,inactive,7.7 µM (active),inactive,inactive,inactive,,,
COc1cccc2c1C(=O)c1c(O)c3c(c(O)c1C2=O)C[C@@](O)(C(=O)CO)C[C@@H]3O[C@H]1C[C@H](N)[C@H](O)[C@H](C)O1,inactive and 66.8 nM (active) and 24.3 nM (active),inactive and 84.1 nM (active) and 9.7 nM (active),inactive and 10.6 nM (active) and 3.1 nM (active),inactive,inactive,inactive and 1.68 µM (active) and 122 nM (active),inactive,inactive,inactive and 2.68 µM [inconclusive] (active) and 15.5 µM [inconclusive] (active),inactive,inactive,inactive and 27.3 µM (active),inactive and 6.68 µM (active) and 1.72 µM (active),inactive and 6.01 µM [inconclusive] (active) and 3.46 µM [inconclusive] (active),,
CCCCc1oc2ccccc2c1C(=O)c1cc(I)c(OCCN(CC)CC)c(I)c1,,,,inactive and 34.9 µM (active),inactive,13.3 µM (active) and 26.6 µM (active) and 21.9 µM (active),,,inactive,inactive,inactive,inactive,inactive and 43.6 µM (active),inactive,,
CCC(C)(O)CCCC(C)C (stereo not given),inactive,inactive,inactive,inactive,inactive,,inactive,inactive,inactive,inactive,inactive,inactive,inactive,inactive,inactive,inactive
Oc1ccc(O)cc1,23.7 µM (active) and 9.63 µM (active) and 61.1 µM (active),18.8 µM (active) and 24.2 µM (active) and 48.6 µM (active),26.6 µM (active) and 13.6 µM (active) and 54.5 µM (active),inactive,inactive,26.6 µM (active) and 17.1 µM (active) and 34.4 µM (active),inactive,inactive,inactive,inactive,inactive,inactive,inactive and 60.8 µM (active),,,21.1 µM (active) and 30.5 µM (active) and 30.6 µM (active)
CCCCC(CC)COCC1CO1 (stereo not given),inactive,inactive,inactive,inactive,inactive,,inactive,inactive,inactive,inactive,inactive,inactive,inactive,inactive,inactive,inactive

# Reference: PubChem BioAssay (Tox21)
